Measured values from paper PMC5540273 (PLoS ONE, 2017).

Experiments:
Conditions in all cases: concentration: 1 μM, replicates: in singlicate; n = 1
YANK2 = test system: T1, YANK2
T1 construct: gene STK32B

YANK3 = test system: T2, YANK3
T2 construct: gene STK32C

YES = test system: T3, YES
T3 construct: gene YES1

YSK1 = test system: T4, YSK1
T4 construct: gene STK25

YSK4 = test system: T5, YSK4
T5 construct: gene MAP3K19

ZAK = test system: ZAK
ZAP70 = test system: ZAP70
p38-alpha = test system: T6, p38-alpha
T6 construct: gene MAPK14

p38-beta = test system: T7, p38-beta
T7 construct: gene MAPK11

p38-delta = test system: p38-delta
p38-gamma = test system: T8, p38-gamma
T8 construct: gene MAPK12
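Note: KINOMEscan kinase panel screen.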

| Compound | %Inh (YANK2) | %Inh (YANK3) | %Inh (YES) | %Inh (YSK1) | %Inh (YSK4) | %Inh (ZAK) | %Inh (ZAP70) | %Inh (p38-alpha) | %Inh (p38-beta) | %Inh (p38-delta) | %Inh (p38-gamma) |
| --- | --- | --- | --- | --- | --- | --- | --- | --- | --- | --- | --- |
| Cn1cncc1-c1cc2c(Nc3ccc(OCc4ccccc4)cc3)ncnc2cn1 [GW281179] | 0% | 15% | 19% | 4% | 27% | 43% | 20% | 0% | 0% | 52% | 0% |
| Cc1ccc(-c2nc(Nc3ccncc3)c3ccccc3n2)s1 [GSK189015] | 12% | 28% | 5% | 0% | 0% | 0% | 0% | 0% | 0% | 49% | 12% |
| COc1cccc(C2=C(Nc3cc(Cl)c(O)c(Cl)c3)C(=O)NC2=O)c1 [SB-390767] | 0% | 4% | 19% | 0% | 30% | 0% | 0% | 0% | 0% | 39% | 0% |
| COc1ccc(CSc2nnc(-c3ccc4nccn4c3)o2)cc1C(F)(F)F | 8% | 0% | 0% | 14% | 92.3% | 0% | 0% | 4% | 21% | 0% | 3% |
| Cc1cnc(N)c(/C=C/c2cncc(C(=O)NCCc3ccc(Cl)cc3Cl)c2)c1.Cl [GSK190937] | 0% | 26% | 20% | 4% | 27% | 16% | 0% | 29% | 0% | 25% | 52% |
| Cc1ccc(NC(=O)Nc2ccccc2F)cc1-c1ccc(C(=O)Nc2ccncc2)cc1 [GSK1398477] | 12% | 16% | 26% | 3% | 86% | 60% | 0% | 36% | 12% | 36% | 0% |
| COc1ccc(Nc2nccc(N3CCC(NC(=O)C(C)c4ccc(Cl)cc4)C3)n2)cc1 (stereo not drawn) [GSK1379735] | 7% | 15% | 13% | 0% | 0% | 5% | 2% | 0% | 24% | 29% | 22% |
| COc1ccc(Nc2nccc(N3CCC(NC(=O)c4cc5ccccc5s4)C3)n2)cc1 (stereo not drawn) [GSK1379738] | 6% | 0% | 17% | 7% | 47% | 60% | 0% | 20% | 0% | 42% | 9% |
| Cn1cnc2c(N)ncnc21 [SKF-97623] | 0% | 0% | 0% | 0% | 0% | 0% | 12% | 0% | 0% | 4% | 0% |
| COc1ccc(CSc2nnc(-c3ccc4ncsc4c3)o2)cc1C(F)(F)F | 11% | 0% | 0% | 11% | 70% | 0% | 11% | 0% | 10% | 0% | 0% |
| Fc1ccc(-c2nc3n(c2-c2ccncc2)CCS3)cc1 [GI98581] | 5% | 21% | 0% | 0% | 5% | 4% | 0% | 98.4% | 14% | 14% | 0% |
| O=C(Nc1n[nH]c2nc(-c3ccco3)c(Br)cc12)C1CCN(Cc2ccccc2)C1.O=C(O)[C@H](O)[C@@H](O)C(=O)O (stereo not drawn) [SB-742034] | 9% | 0% | 12% | 0% | 56% | 0% | 35% | 13% | 15% | 7% | 20% |
| O=C1NC(=O)C(c2ccc(Cl)cc2)=C1Nc1cccc(Cl)c1 [SB-317651] | 0% | 0% | 0% | 0% | 0% | 16% | 5% | 13% | 0% | 5% | 11% |
| O=C(Nc1n[nH]c2nc(-c3cccs3)c(Br)cc12)C1CC1 [SB-735297] | 11% | 0% | 8% | 0% | 95.3% | 30% | 0% | 4% | 2% | 0% | 0% |
| CC(=O)c1c(C)c2cnc(Nc3ccn(C)n3)nc2n(C2CCCC2)c1=O | 0% | 2% | 1% | 0% | 18% | 0% | 0% | 0% | 0% | 15% | 0% |
| CNCc1ccc2nc(NC(=O)c3ccc(C(C)(C)C)cc3)cn2c1 | 22% | 3% | 0% | 7% | 30% | 3% | 15% | 83% | 0% | 0% | 26% |
| Cc1nccc(-c2c(-c3ccc(F)cc3)ncn2CCCN2CCOCC2)n1.Cl [SB-282975] | 0% | 5% | 18% | 0% | 22% | 28% | 25% | 61% | 26% | 0% | 26% |
| O=C(Nc1n[nH]c2nc(-c3cccs3)c(Br)cc12)C1CCCC1 [SB-743341] | 15% | 65% | 0% | 0% | 0% | 19% | 0% | 13% | 24% | 24% | 13% |
| Fc1ccc(-c2nc[nH]c2-c2ccncc2)cc1 [SB-217360] | 28% | 0% | 0% | 0% | 22% | 0% | 0% | 97.9% | 21% | 0% | 39% |
| Cc1cccc2c(-c3ccncn3)c(-c3ccc(F)cc3)nn12 [GW515532] | 41% | 18% | 0% | 8% | 16% | 9% | 20% | 91.6% | 1% | 15% | 20% |
| COc1ccc(Nc2nccc(N3CCC(NC(=O)C(C)c4ccc(Cl)cc4)CC3)n2)cc1 (stereo not drawn) [GSK1379812] | 2% | 1% | 0% | 0% | 0% | 0% | 0% | 1% | 0% | 27% | 2% |
| CS(=O)(=O)CCNCc1nc(-c2ccc3ncnc(Nc4ccc5c(cnn5Cc5ccccc5)c4)c3c2)cs1.Cl.Cl [GW569716] | 0% | 0% | 21% | 0% | 36% | 0% | 0% | 4% | 0% | 18% | 0% |
| CN1c2ccc(-c3ccc(C(N)=O)cc3)cc2-c2[nH]ncc2S1(=O)=O | 0% | 0% | 0% | 0% | 0% | 5% | 5% | 0% | 4% | 38% | 0% |
| O=C(Nc1n[nH]c2cc(-c3ccsc3)ccc12)C1CC1 [SB-732932] | 0% | 20% | 12% | 5% | 94.7% | 5% | 0% | 16% | 8% | 0% | 28% |
| COC(=O)c1cccc(NC(=O)NC2CCN(c3ccnc(Nc4ccc(F)cc4)n3)C2)c1 (stereo not drawn) [GSK1379725] | 0% | 0% | 8% | 0% | 8% | 2% | 0% | 0% | 0% | 51% | 0% |
| NS(=O)(=O)c1cccc(N/C=C2\C(=O)Nc3ccc(S(=O)(=O)Cc4c(Cl)cccc4Cl)cc32)c1 [GSK398099] | 0% | 12% | 22% | 0% | 39% | 4% | 20% | 0% | 0% | 27% | 7% |
| O=c1cc(N2CCOCC2)nc2n(Cc3ccccc3F)ccn12 [GSK2297428] | 0% | 0% | 0% | 0% | 33% | 0% | 0% | 5% | 0% | 26% | 0% |
| CSc1ccc(-c2nc3n(c2-c2ccncc2)CCC3)cc1 [SKF-105561] | 6% | 0% | 7% | 0% | 7% | 3% | 0% | 51% | 7% | 0% | 30% |
| CCCCc1nn2ncccc2c1-c1ccnc(NC2CC2)n1 [GW684374] | 3% | 0% | 0% | 25% | 18% | 24% | 0% | 61% | 0% | 40% | 0% |
| Fc1ccc(-c2nn3cccc(F)c3c2-c2ccncc2)cc1 [GW475620] | 46% | 12% | 5% | 0% | 14% | 25% | 3% | 97.6% | 16% | 21% | 0% |
